PAFAH2 FP inh = PAFAH2 (human) inhibition. Q99487. recombinant PAFAH2, FP-rhodamine activity probe, fluorescence polarization. inhibition, % at 3.39 µM. 340,000 tested, 0.99% active. AID 492956;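 active means inhibition above the mean over all tested compounds plus 3 SD, cut at about 30% in these data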;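 further: inhibitors block probe labeling of enzyme so polarization drops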
pPAFAH FP inh = pPAFAH (human) enzyme inhibition; Q13093; recombinant pPAFAH, FP-rhodamine probe fluorescence polarization; inhibition, % at 3.39 µM; 330,000 tested, 1.5% active; AID 463082;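 active means inhibition above the mean inhibition across the screen plus 3 SD, cut at about 25% in these data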;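 further: inhibitors block binding of the rhodamine activity-based probe so polarization drops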
PAFAH1B3 inh = blocks human PAF acetylhydrolase 1B catalytic subunit 3. AID 492972. recombinant PAFAH1B3, FP-rhodamine probe, fluorescence polarization. 340,000 tested, 0.28% active. inhibition, % at 3.39 µM. Q15102;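 active means inhibition above the screen-wide average of all tested compounds plus 3 SD, cut at about 25% in these data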
Target sequence (Q15102 whole entry, looked up): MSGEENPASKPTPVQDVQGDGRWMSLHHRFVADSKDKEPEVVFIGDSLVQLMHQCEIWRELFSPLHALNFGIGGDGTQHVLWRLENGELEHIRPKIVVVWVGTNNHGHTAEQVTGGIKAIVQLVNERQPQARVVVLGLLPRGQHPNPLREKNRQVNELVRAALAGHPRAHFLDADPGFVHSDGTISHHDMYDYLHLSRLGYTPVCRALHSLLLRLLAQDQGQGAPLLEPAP
TCR-CD3 inh = blocks the human TCR-CD3 interaction; TAMRA-labeled TCR probe fluorescence, biochemical; inhibition, % at 9.4 µM; 360,000 tested, 0.37% active; in the data active means inhibition above about 19%;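 further: recombinant mutant TCR 2C K166C tagged with TAMRA read by polarization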
PAFAH1B2 inh = inhibitors of human PAFAH1B2; 340,000 tested, 1.2% active; P68402; recombinant PAFAH1B2, FP-rhodamine activity probe, fluorescence polarization; inhibition, % at 3.39 µM; AID 492953;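 active means inhibition above the mean of all tested compounds plus 3 SD, cut at about 24% in these data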
Target sequence (P68402 whole entry, looked up): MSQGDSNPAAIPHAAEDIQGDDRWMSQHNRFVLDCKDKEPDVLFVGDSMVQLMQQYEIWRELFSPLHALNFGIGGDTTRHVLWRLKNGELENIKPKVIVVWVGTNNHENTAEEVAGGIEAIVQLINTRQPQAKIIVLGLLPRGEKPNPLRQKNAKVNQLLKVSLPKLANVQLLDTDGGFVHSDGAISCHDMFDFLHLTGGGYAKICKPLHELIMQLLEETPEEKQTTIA
pPAFAH confirm = pPAFAH (human) inhibition, confirmed; AID 463230; shares compounds with pPAFAH FP inh; 2,300 tested, 72% active; inhibition, % at 3.39 µM; recombinant pPAFAH, FP-Rh probe fluorescence polarization;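 active means mean inhibition of the triplicate above the hit cutoff set for the earlier primary screen, cut at about 25% in these data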
Numbers stand for hits; i = inactive; nt = no result shown; ! = not confirmed by another sample. In the library only some 2.7% were active in any assay of this set; here they are far more common.

SMILES	PAFAH2 FP inh	pPAFAH FP inh	PAFAH1B3 inh	TCR-CD3 inh	PAFAH1B2 inh	pPAFAH confirm
O/C=c1\ccc2cccc3nc(C(F)(F)F)nc1c23	i	40	i	i	i	i
Cc1ccc(NS(=O)(=O)c2cccc(C(=O)N/N=C/c3c(C)nn(-c4ccccc4)c3N3CCCC3)c2)c(C)c1	i	57.7	i	i	i	34.5
COc1ccc(C)cc1/C=C/C(=O)N1CCN(S(=O)(=O)c2cccs2)CC1	nt	nt	nt	i	nt	nt
O=C(O)c1cc(-c2ccco2)nc2ccc(Br)cc12	45.0!	63.2!	i	i	i	i
COc1cc(CNc2ncnc3c2ncn3[C@H]2CN(Cc3cc(OC)c(OC)c(OC)c3)C[C@@H](CO)O2)cc(OC)c1OC	nt	nt	nt	i	nt	nt
CCn1nc([N+](=O)[O-])c(C(C#N)c2nc3cc(C(F)(F)F)ccc3s2)c(Cl)c1=O (stereo unspecified)	41.5	79.6	i	i	30.9	69.7
CCCCOc1[nH]c2nc(-c3ccco3)n(Cc3ccco3)c(=N)c2c1C#N	i	57.4	i	i	i	i
CCOC(=O)CN1C(=O)S/C(=C\c2ccc(-c3ccc(C(=O)O)c(Cl)c3)o2)C1=O	i	i	i	i	i	nt
Cn1c(=O)c2c(ncn2Cc2ccc(O)c([N+](=O)[O-])c2)n(C)c1=O	nt	nt	nt	i	nt	nt
O=C(Nc1nc2ccsc2c(=O)s1)C1CCC1	nt	36	nt	i	nt	i
Nc1nc2c(c(=O)[nH]1)C(c1ccccc1)C1=C(N2)c2ccccc2C1=O (stereo unspecified)	i	i	i	i	i	nt
O=C1N(Cc2ccccc2)c2ccc(Cl)cc2C12OCCO2	i	i	i	i	i	nt
Cc1cc(NC(=O)COC(=O)CNS(=O)(=O)c2ccc(C)c(C)c2)no1	i	i	i	i	i	nt
COC(=O)CCC(=O)OC1(C)C(=O)C2=COC(c3ccc(OC)cc3)=CC2=C(Br)C1=O (stereo unspecified)	nt	35	nt	nt	nt	i
COc1ccc(Nc2nnc(SC(C(=O)Nc3ccc(OC)c(Cl)c3)c3ccccc3)s2)cc1 (stereo unspecified)	i	35	i	i	i	i
CCCNC(=O)c1ccc(N2CC3CC(C2)c2cccc(=O)n2C3)c(NC(=O)Nc2ccc(CC)cc2)c1 (stereo unspecified)	i	88	i	i	i	92
COc1ccc(NC(=O)c2cccc3ccccc23)cc1OC	nt	nt	nt	i	nt	nt
O=C(N/N=C/c1ccc(O)c(O)c1O)/C(=C/c1ccc([N+](=O)[O-])cc1)NC(=O)c1ccccc1	i	37.7	i	i	i	46.9
CCOc1ccc(N2CC(C(=O)Nc3ccc(F)cc3F)CC2=O)cc1 (stereo unspecified)	i	37	i	i	i	i
COC(=O)C1=C(C)N(Cc2ccc(Cl)cc2)C(=S)NC1c1cccc(Br)c1 (stereo unspecified)	nt	nt	nt	i	nt	nt
O=c1c2ccccc2sn1-c1ccc(Cl)cc1Cl	nt	nt	nt	i	nt	nt
COc1cccc(C(=O)Nc2cccc(NC(=O)c3ccccc3Cl)c2)c1	i	i	i	i	i	nt
Cc1cccc(NS(=O)(=O)c2ccc(C)c(C(=O)OCC(=O)Nc3cc(C)on3)c2)c1	i	68	i	i	i	62
CC(=O)N/C(=N/c1nc(C)cc(C)n1)Nc1cccc(C)c1	i	i	i	i	i	nt
Cc1nc(N)nc(N)c1Oc1ccc(Cl)cc1	i	nt	i	i	i	nt
SMILES	PAFAH2 FP inh	pPAFAH FP inh	PAFAH1B3 inh	TCR-CD3 inh	PAFAH1B2 inh	pPAFAH confirm
O=C(COC(=O)c1ccc2c(c1Cl)C(=O)c1ccccc1C2=O)NC1CCCCC1	44	53	i	i	i	50
COc1cc(/C=C/C(=O)OCC(=O)c2ccc[nH]2)ccc1O	nt	nt	nt	i	nt	nt
COc1cccc(NC(=O)Nc2cc(C(=O)NC(C)C)ccc2N2CC3CC(C2)c2cccc(=O)n2C3)c1 (stereo unspecified)	i	74	i	i	i	76
Cc1cccc(S(=O)(=O)Nc2ccc(-c3cn4ccccc4n3)cc2)c1	i	35	i	i	i	i
N#Cc1c(SCC(=O)Nc2nc3ccc(Br)cc3s2)sc2c(O)cc(=O)[nH]c12	i	51	i	i	i	42
CCCn1nc([N+](=O)[O-])c(C(C#N)c2nc3ccccc3o2)c(Cl)c1=O (stereo unspecified)	46.1	68.7	28.1	i	39.5	58.0
N/C(=N\OC(=O)c1cccs1)c1ccc(Cl)cc1	nt	i	nt	i	nt	nt
CC(=O)Nc1ccc(S(=O)(=O)NCCC(=O)OCC(=O)c2cc(C)ccc2C)cc1	i	nt	i	i	i	nt
CC(C)(C)c1ccc(C(=O)/C=C2\NC(=O)CS2)cc1	i	i	i	i	i	nt
Cc1cc(NC(=O)Cc2cccs2)no1	35	54	i	i	i	i
COc1ccccc1/C=C1\SC(=S)N(CCC(=O)NNC(=O)c2ccccc2O)C1=O	i	35	i	nt	i	66
O=C(COC(=O)c1ccc([N+](=O)[O-])o1)NCc1ccc(F)cc1	i	i	i	i	i	nt
C[C@@H]1ON(C)[C@H]2C[C@H]3c4[nH]c5cccc(Br)c5c4CCN3C(=O)[C@@H]12	nt	nt	nt	i	nt	nt
N#CC1(NC(=O)COC(=O)Cc2c[nH]c3ccccc23)CCCCC1	nt	nt	nt	i	nt	nt
CCOC(=O)N1CCN(c2cc(NCCC(=O)O)c3c4c(onc24)-c2ccccc2C3=O)CC1	i	55	i	nt	i	37
Cc1cc(/C=C2/SC(=S)N(c3cccc(C(F)(F)F)c3)C2=O)c(C)n1-c1cccnc1	i	44	i	nt	i	42
O=C(COC(=O)c1ccc2c(c1Cl)C(=O)c1ccccc1C2=O)NC1CC1	34	54	i	i	i	44
O=C(NCCCN1CCOCC1)c1ccc(S(=O)(=O)Nc2ccccc2)cc1	i	i	i	i	i	nt
Cc1nc(-c2ccc(O)c(O)c2)cs1	i	35	i	i	i	i
Cc1cc(C)c2nc(NNC(=O)c3ccc(S(=O)(=O)N4CC(C)CC(C)C4)cc3)sc2c1 (stereo unspecified)	i	i	i	i	i	nt
Cc1cccc(NC(=O)CSCC(=O)Nc2cccc(S(=O)(=O)N3CCCCCC3)c2)c1	i	i	i	i	i	nt
CCCc1cc2c(OC)ccc(O)c2c(=O)n1C	nt	nt	nt	i	nt	nt
O=C1c2ccccc2C(=O)c2c1cccc2N1CCCC1	i	i	i	i	i	nt
O=C(NC(Cc1ccccc1)C(=O)N1CCN(S(=O)(=O)c2ccccc2)CC1)c1ccccc1 (stereo unspecified)	i	i	i	i	i	nt
CC(=O)Nc1ccc(NC(=O)C(C)OC(=O)/C=C/c2cnc3ccccc3n2)cc1 (stereo unspecified)	i	i	i	i	i	nt
O=C(N[C@@H](Cc1cccnc1)C(=O)N1CCC[C@H]1C(=O)NCc1ccccc1)c1ccc(Cl)cc1Cl	nt	nt	nt	i	nt	nt
Cc1cc2c(c(=O)o1)[C@@]1(C(=O)N(C)c3ccccc31)C1=C(CC3(CCCCC3)OC1=O)O2	nt	nt	nt	i	nt	nt

Screens from PubChem BioAssay.
